This is an account of results in PubChem BioAssay (Tox21).

Calls of active or inactive are those of the source. The call rests on the fitted dose curve. Where a SMILES comes first, the peptide text is derived from it. [ ]: non-standard residue; d: D form. pGlu = O=C1CC[C@@H](C(=O)O)N1
On the % scale 0 is the no-effect control and ±100 the full control effect.

A short description of this test: qHTS assay to identify small molecule agonists of the estrogen related receptor (ERR) signaling pathway from Tox21 library (AID 1224849). Further: nearly all actives have a fitted effect of over 15% in size. As to conditions: ERR reporter cell line, ONE-Glo luciferase, 18 h; series mostly up to 92.4 µM. Summed up:
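Luminescence readout (ONE-Glo, 30 min RT) after 18 h compound exposure at 37 C of NTP-supplied ERR reporter cells; cells were plated 6 h before compound addition by pin tool.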
On the technique in general: In qHTS, concentration-response curves come from the screen itself.
In the case of `Clc1cc(Cl)c(Cl)nc1Cl`, the call was inactive. On to `C[C@@H]1CCC[C@H](C)N1`, for which the call was inactive. On the same count and under the same terms, the value for `CCOC(=O)OC(C)OC1=C(C(=O)Nc2ccccn2)N(C)S(=O)(=O)c2ccccc21` (configuration not stated) was “inactive”; that for `O=C(O)CC(C(=O)O)S(=O)(=O)O` (configuration not stated) was “inactive”. Same read-out and setting: the entry for `CC(=O)c1ccccc1[N+](=O)[O-]` is “inactive”; for `Cc1cccc(C)c1NC(=O)CC12CCCN1CCC2` it is “inactive”; for `OCCCCCO` it is “inactive”.

As to `CC(COc1ccccc1)NN` (configuration not stated), the molecule was classed as inactive.

On to `NS(=O)(=O)Cc1noc2ccccc12`, for which the call was inactive. Consider `Cc1cc(C)c(N=Nc2c(O)c(S(=O)(=O)O)cc3cc(S(=O)(=O)O)ccc23)cc1C`, for which the activity change, positive = activation is -5.16% [at 8.39 µM] (inactive). As for `Nc1c2c(nc3c1CCC3)CCCC2`, the call was inactive.

On to `O=S(=O)(O)c1cccc2c(S(=O)(=O)O)cccc12`, for which the molecule was called inactive. With `CCCCCCCCN1CCCC1=O`, the outcome was inactive. On the same count and under the same terms, the entry for `O=S(=O)(O)c1cccc(S(=O)(=O)O)c1` is “inactive”; for `CCCO[Si](OCCC)(OCCC)OCCC` it is “inactive”.

Turning to `CC[C@H]1OC(=O)[C@H](C)[C@@H](O[C@H]2C[C@@](C)(OC)[C@@H](O)[C@H](C)O2)[C@H](C)[C@@H](O[C@@H]2O[C@H](C)C[C@H](N(C)C)[C@H]2O)[C@](C)(OC)C[C@@H](C)C(=O)[C@H](C)[C@@H](O)[C@]1(C)O`, the outcome was inactive. On the same count and under the same terms, the value for `C=CCCCCCCCCC(=O)OCC` was “inactive”.

For `CO[Si](C)(OC)c1ccccc1`, the molecule was classed as inactive. Still for that read-out and setting: the entry for `C=CCCC(=O)O` is “inactive”; for `O=Cc1cccc(Br)c1` it is “inactive”.

For the molecule `C[N+]1(CC2COC(c3ccccc3)(c3ccccc3)O2)CCCCC1` (configuration not stated), the activity change, positive = activation was 2.6% [at 19 µM] (inactive).

With `Clc1cc(Cl)cc(Cl)c1`, the molecule was classed as inactive. The same measure, in the same setting: the value for `CCOC(=O)COC(=O)c1ccccc1C(=O)OCC` was “inactive”.

Consider `CC1=NN(c2cccc(S(=O)(=O)O)c2)C(=O)C1`, for which the result was inactive.

As to `Cc1nc(C2CCCCC2)c(-c2ccc(S(N)(=O)=O)c(F)c2)o1`, the molecule was classed as inactive. As for `CCCCCCC1CCC(=O)O1` (configuration not stated), the call was inactive. With `C=COCC1CCC(COC=C)CC1` (configuration not stated), the result was inactive.

With `CC1(C)OC[C@@H](COC(=O)CCc2ccc(OC[C@@H](O)CNCCNC(=O)N3CCOCC3)cc2)O1`, the result was inactive. Same read-out and setting: the value for `CC(=O)Oc1cccc(C)c1` was “inactive”.

On to `CCC(C(=O)NC(=O)NC(C)=O)c1ccccc1` (configuration not stated), for which the molecule was called inactive. Still for that read-out and setting: the entry for `CCCCOCCOC(=O)CCCCCCCCC(=O)OCCOCCCC` is “inactive”; for `CCNC(=O)[C@@H]1CCCN1C(=O)[C@H](CCCN=C(N)N)NC(=O)[C@H](CC(C)C)NC(=O)CNC(=O)[C@H](Cc1ccc(O)cc1)NC(=O)[C@H](CO)NC(=O)[C@H](Cc1c[nH]c2ccccc12)NC(=O)[C@H](Cc1cnc[nH]1)NC(=O)[C@@H]1CCC(=O)N1` ([pGlu]HWSYGLRP-NHEt) it is “inactive”.
